Measured values from PubChem BioAssay (NCATS).
Results filed as inconclusive are left out. Values without a mark were called inactive. Calls follow the shape of the dose curve; as a rule, active = well fitted inhibition curve with a large enough effect; inconclusive = small, poorly fitted or top-dose-only effect; inactive = flat fitted curve, though single readings scatter.

The molecules below were run against Calcium and integrin-binding protein 1 (Homo sapiens) (UniProt Q99828) (assay: Primary qHTS for Identification of Calcium Integrin Binding Protein 1 (CIB1) Competitor (AID 1508620; also: top concentration of the series differs between compounds)). Conditions: CIB1-GST / FITC-alphaIIb peptide fluorescence polarization; series mostly up to 114 µM; activity change, negative = inhibition: at the top concentration.
Chain of Calcium and integrin-binding protein 1 (Homo sapiens) (Q99828 whole entry, looked up): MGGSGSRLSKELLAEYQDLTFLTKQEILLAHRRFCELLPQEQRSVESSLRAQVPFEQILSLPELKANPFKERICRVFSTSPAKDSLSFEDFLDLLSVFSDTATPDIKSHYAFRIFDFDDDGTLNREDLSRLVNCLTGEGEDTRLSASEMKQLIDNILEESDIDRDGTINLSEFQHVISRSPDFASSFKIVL
Outline: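 Fluorescence polarization competition: GST-tagged CIB1 (1 uM final) preincubated with compound 15 min at room temperature, then FITC-labelled alphaIIb peptide (100 nM final) added. After 15 min at room temperature, polarization read at Ex 480/Em 540.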
% is scaled to controls: 0 for no effect and ±100 for the full control effect.

Compound	activity change, negative = inhibition
Cc1nc2ccc(CN(C)c3ccc(C(=O)NC(CCC(=O)O)C(=O)O)s3)cc2c(=O)[nH]1 (centres undefined)	-7.9%
C=C1/C(=C/C=C2\CCC[C@@]3(C)C2CCC3[C@H](C)/C=C/[C@@H](O)C2CC2)C[C@@H](O)C[C@@H]1O (some centres undefined)	-1.17%
C=C[C@]1(C)C[C@H](O)[C@H]2C(=C)C(=O)O[C@@H]2[C@H]1C(=C)CO	-7.99%
Cc1[nH]c(/C=C2\C(=O)Nc3ccc(S(=O)(=O)N(C)c4cccc(Cl)c4)cc32)c(C)c1C(=O)N1CCN(C)CC1	-25.5%
CC1(C)CC[C@]23CO[C@@]4(CCC5[C@@]6(C)CC[C@H](O[C@@H]7OC[C@H](O[C@@H]8O[C@H](CO)[C@@H](O)[C@H](O)[C@H]8O[C@@H]8OC[C@@H](O)[C@H](O)[C@H]8O)[C@H](O)[C@H]7O)[C@@](C)(CO)C6CC[C@@]5(C)[C@]4(C)CC2=O)[C@@H]3C1 (some centres undefined)	5.59% [at 30.2 µM]
Cc1ccc(-c2cn3c4c(sc3n2)CCCC4)cc1	5.63%
CCCCNc1ncc(-c2ccc(CN3CCOCC3)cn2)c(NC2CCC(O)CC2)n1 (centres undefined)	-0.828% [at 57.7 µM]
CC(=O)C=C=C1C(C)(C)CC(O)CC1(C)O[C@@H]1O[C@H](CO[C@H]2OC[C@](O)(CO)[C@H]2O)[C@@H](O)[C@H](O)[C@H]1O (some centres undefined)	-2.56% [at 57.7 µM]
COc1ccc(CCc2nc3c(C)c(-c4c(C)noc4C)c(C)cc3n2CCN2CCOCC2)cc1	4.06%
CC(C)(Cc1nc(-c2ccc(O)cn2)no1)C(=O)NC1=C(C(=O)O)CCCC1	-5.93%
COC(=O)CC[C@@H](C)C1CCC2C3CCC4C[C@H](OC(C)=O)CCC4(C)C3C[C@H](O)C21C (some centres undefined)	4.82%
O=C(Nc1ccc(-c2ccc(Cl)c(Cl)c2)cc1)C1=C(O)c2ccccc2S(=O)(=O)N1	-2.79%
COC(=O)/C=C/C=C/C(=O)OC1C=C2COC(=O)C2(O)C2(C)CCCC(C)(C)C12 (centres undefined)	-10.3% [at 57.7 µM]
CC1=C(C(=O)Nc2cc(Cl)ccc2Cl)C(c2ccco2)C2=C(CCCC2=O)N1 (centres undefined)	1.52%
C=C1CC[C@@H]2[C@](C)(CO)[C@H](O)CC[C@@]2(C)[C@@H]1CC(=O)C1=CCOC1=O	5.11% [at 57.7 µM]
CC(=O)O[C@H]1C[C@@](O)(C(C)C)[C@@H]2[C@@H](OC(=O)c3ccc(O)cc3)CC(C)=CC[C@@]12C	-5% [at 57.7 µM]
CCc1cc(C(N)=O)ccc1-n1nc(C(C)C)c2c(-n3cnc(-c4cnn(C)c4)c3)ccnc21	-13.4%
C=C1C(=O)O[C@@H]2/C=C(\CO)CC/C=C(\CO)[C@H](OC(C)=O)C(OC(=O)C(C)CC)C12 (some centres undefined)	-4.45% [at 57.7 µM]
CC(=O)O[C@@H]1CC2C(C)(C)C(=O)C=C[C@]2(C)C2CC[C@@]3(C)[C@H](c4ccoc4)OC(=O)[C@H]4O[C@]43[C@@]21C (some centres undefined)	-6.99% [at 57.7 µM]
COc1cc2nc(N3CCN(C(=O)c4ccco4)C4CCCCC43)nc(N)c2cc1OC (centres undefined)	1.34%
NC(=O)c1ccccc1Nc1ccnc(Nc2cccc(O)c2)n1	0.55%
CC(C)C[C@@H]1NC(=O)[C@@H]2C[C@@]34C[C@@H]5[C@@]6(C)CCCC(C)(C)C6CC[C@@]5(C)N(c5ccccc53)[C@H]4N2C1=O (some centres undefined)	-5.97% [at 57.7 µM]
CC(C)=C1C[C@@]2(C)C(=CC1=O)CC[C@@H](OC(=O)/C(C)=C/CO)[C@@H]2C	-1.23% [at 57.7 µM]
CO[C@@H]1CC(OC2CCC3(C)C(CCC45CCC(C6=CC(=O)OC6)C(C)(CCC43)C5=O)C2)O[C@H](C)[C@@H]1O[C@@H]1O[C@H](CO[C@@H]2O[C@H](CO)[C@@H](O)[C@H](O)[C@H]2O)[C@@H](O)[C@H](O)[C@H]1O (some centres undefined)	-2.4% [at 30.2 µM]
Nc1ncnc2c1nc(Cl)n2C1OC2COP(=O)(O)OC2C1O (centres undefined)	2.97%
Nc1nc(Cl)nc2c1ncn2C1OC(CO)C(O)C1F (centres undefined)	10.3%
OC1C=C2C3CN(Cc4cc5c(cc43)OCO5)C2CC1O (centres undefined)	-4.33%
CO[C@H]1C[C@@H]2CC[C@@H](C)[C@@](O)(O2)C(=O)C(=O)N2CCCC[C@H]2C(=O)O[C@H]([C@@H](C)C[C@@H]2CC[C@@H](O)[C@H](OC)C2)CC(=O)[C@H](C)/C=C(\C)[C@@H](O)[C@@H](OC)C(=O)[C@H](C)C[C@H](C)/C=C/C=C/C=C/1C	-16.7%
C/C=C(/C)C(=O)O[C@H]1[C@H](OC(=O)/C(C)=C\C)[C@@]23C(CC1(C)C)[C@]1(CCC4[C@@]5(C)CC[C@H](O[C@@H]6O[C@H](C(=O)O)[C@@H](O)[C@H](O[C@@H]7O[C@H](CO)[C@H](O)[C@H](O)[C@H]7O[C@@H]7O[C@@H](C)[C@H](O)[C@@H](O)[C@H]7O[C@@H]7OC[C@@H](O)[C@H](O)[C@H]7O)[C@H]6O[C@@H]6O[C@H](CO)[C@H](O)[C@H](O)[C@H]6O)C(C)(C)C5CC[C@@]4(C)[C@]1(C)C[C@H]2O)O[C@H]3O (some centres undefined)	-2.7% [at 12.4 µM]
